Cruzain noTriton – blocks cruzain activity in detergent-free assay; 200,000 tested, 2.3% active; Potency, µM, most hits filed as inhibitors; P25779; purified cruzain, Z-FR-AMC fluorescence, no detergent; also: nearly all actives have a fitted effect of over 40% in size
Target sequence (P25779 123-467 limits assumed): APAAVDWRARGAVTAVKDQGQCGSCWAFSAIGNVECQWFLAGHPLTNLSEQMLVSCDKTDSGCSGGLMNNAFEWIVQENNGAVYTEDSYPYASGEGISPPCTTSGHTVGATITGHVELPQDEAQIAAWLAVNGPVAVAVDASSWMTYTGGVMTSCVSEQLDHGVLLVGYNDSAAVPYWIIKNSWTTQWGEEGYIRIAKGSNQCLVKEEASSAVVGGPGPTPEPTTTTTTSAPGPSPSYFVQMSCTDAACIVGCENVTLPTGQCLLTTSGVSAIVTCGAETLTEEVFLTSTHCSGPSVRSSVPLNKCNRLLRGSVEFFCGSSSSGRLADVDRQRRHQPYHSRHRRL
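Detergent-free condition (0.00005% Triton X-100) in acetate buffer pH 5.5 with DTT. 1.5 nM enzyme and compound were pre-mixed 15 min, then 2 uM Z-FR-AMC substrate added; reaction progress from fluorescence change between first and third reads (60 s).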
Cruzain Triton – blocks cruzain activity in presence of Triton detergent; P25779; purified cruzain, Z-FR-AMC fluorescence, 0.01% Triton; Potency, µM, hits mostly inhibitors; 200,000 tested, 0.43% active; also: nearly all actives have a fitted effect of over 40% in size
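Detergent-containing arm of a paired screen for aggregation-based inhibition: 0.01% Triton X-100 present. Cruzain at 1.5 nM cleaved 2 uM Z-FR-AMC at pH 5.5 with 5 mM DTT; AMC fluorescence gain over 60 s measured activity.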
Large screens that a line does not name were inactive; ! = not active in a repeat. In the library only some 2.5% were active in any assay of this set; here they are far more common. Calls follow the shape of the dose curve; as a rule, active = well fitted curve in the direction sought with a large enough effect; inconclusive = small, poorly fitted or top-dose-only effect, or another doubt; inactive = no such curve, though single readings can be large; an effect the other way counts as inactive or inconclusive.

c1ccc(-c2nnc(CSc3nc4ccccc4[nH]3)o2)cc1	Cruzain noTriton 13µM
Cc1c(C(=O)N2CCC(C)CC2)sc2ncnc(N(C)c3ccccc3)c12	none
O=C(N/N=C/c1ccc2c(c1)OCO2)C1COc2ccccc2O1 (stereo unspecified)	none
Cc1sc2nc(SCC(=O)NCc3ccco3)n(Cc3ccccc3)c(=O)c2c1C	none
Cc1ccc(/C=N/NC(=O)c2cccc([N+](=O)[O-])c2)o1	none
O=C(CSc1ncnc2c1cnn2-c1ccc(Cl)cc1)NCc1ccc2c(c1)OCO2	Cruzain noTriton 13µM
Cc1ccc(NC(=O)Nc2nnc(N3CCCC3)s2)cc1	none
CCc1ccc(NCCC(=O)c2ccc(Br)cc2)cc1	none
O=C(OCC(=O)c1ccc(Cl)cc1Cl)c1ccc2c(c1)C(=O)N(c1cccc3ncccc13)C2=O	Cruzain noTriton 20µM
CCOc1ccc(-n2c(SCC(=O)N3CCC(C)CC3)nc3c([nH]c4ccccc43)c2=O)cc1	none
O=C(/C=C/c1ccc(Cl)c([N+](=O)[O-])c1)Nc1ccc(N2CCCC2)c(Cl)c1	Cruzain noTriton 20µM
CC1CCC(C(=O)NC(C(=O)OCC(=O)c2ccc(Br)cc2)C(C)C)CC1 (stereo unspecified)	Cruzain Triton 14.1µM
O=C(Nc1cc(Cl)ccc1Cl)C1CC(=O)N(c2ccc(Br)cc2)C1 (stereo unspecified)	none
Cc1ccc(CSc2nncn3c2cc2sccc23)cc1	none
Cc1c([N+](=O)[O-])cc(C(=O)Oc2ccc(Br)cc2C(=S)N2CCCCC2)cc1[N+](=O)[O-]	Cruzain noTriton 25µM
COc1cc2c(cc1OC)C1=NC(=O)CN1C(SCc1ccc(C)cc1)=N2	none
C[C@@H](C(=O)Nc1ccc2ccccc2c1)[C@H]1C[C@]1(C)[C@H](NC(=O)Oc1ccc(F)cc1)c1ccccc1	Cruzain noTriton 16µM
COc1ccc(CCNC(=O)c2ccc3c(c2)N(Cc2ccc(F)cc2)C(=O)c2ccccc2S3(=O)=O)cc1OC	Cruzain noTriton inconclusive
CNc1nc(-c2ccccc2C(F)(F)F)nc2ccccc12	none
COc1ccc(NC(=O)c2ccccc2NC(=O)CSc2ccccc2)cc1	none
COc1ccc(C(=O)O)cc1Nc1nc2ccc(C)cc2n2cnnc12	none
CCOc1ccc(NS(=O)(=O)c2ccc(NC(=O)N3CCCC3)cc2)cc1	none
CCc1nnc(NC(=O)c2ccc(COc3ccc(C)cc3)o2)s1	Cruzain noTriton 25µM
CCOCCc1nnc(NC(=O)C(=O)c2cc(C)n(-c3cccc(Cl)c3)c2C)s1	none
Cc1csc2nc(-c3cccc(NS(C)(=O)=O)c3)cn12	none
Nc1ccc(S(=O)(=O)NCc2nccs2)cc1	none
Nc1nc(-c2ccco2)c(-c2ccco2)s1	none
COc1ccc(-c2csc3nc(-c4ccc(F)cc4)oc(=O)c23)cc1OC	none
Cc1cccc(-n2nc(C)c(C(=O)Nc3cc(C)ccc3C)c2-n2cccc2)c1	none
CCOc1cc(C2Nc3cccc4cccc(c34)N2)ccc1O	Cruzain noTriton 16µM
COC(=O)C1=C(C)NC(=O)C1(NS(=O)(=O)c1ccc(NC(C)=O)cc1)C(F)(F)F (stereo unspecified)	none
CN1[C@H]2CC(OC(=O)[C@H](CO)c3ccccc3)C[C@H]1[C@H]1O[C@H]12 (stereo partly specified)	none
Cc1nc(NC2CCCCC2)c2nc(-c3ccccc3)n(CCCN3CCOCC3)c2n1	none
N#Cc1c(-c2cccs2)cc(-c2cccnc2)nc1N	none
Cc1cccc(Oc2ccc(NC(=O)CCC(=O)OCC(=O)c3ccc(Br)cc3)cc2)c1C	Cruzain noTriton inconclusive
CCC(=O)Nc1ccc(/C(C)=N\NC(=O)c2ccc(C)s2)cc1	none
O=C1OCCN1C(=O)[C@H]1[C@H](c2ccc(F)cc2)C(c2cccc(Cl)c2)=NN1c1ccccc1	Cruzain noTriton 20µM
Cc1ccc2cc(/C=C3\N=C(c4ccccc4)OC3=O)c(N3CCOCC3)nc2c1	Cruzain noTriton inconclusive
COc1ccccc1C(CC(=O)Nc1ccc(Cl)cc1)c1ccc(OC(C)C)cc1 (stereo unspecified)	Cruzain noTriton 3.2µM
Cc1cccc(Oc2sc(C(=O)c3ccccc3)c(N)c2C#N)c1C	Cruzain noTriton inconclusive
N#Cc1c(-c2ccccc2)cc(-c2ccccc2)nc1SCc1nnc(-c2ccccc2)o1	Cruzain noTriton 5µM
O=C(NCCc1ccccc1)c1ccc([N+](=O)[O-])cc1	none
O=C1CC(c2ccccc2)Cc2[nH]c(=O)c(-c3nc(-c4ccc(F)cc4)cs3)cc21 (stereo unspecified)	none
CCC[C@H](Sc1nc(N)nc2nc[nH]c12)C(=O)O	none
O=C(N/N=C/c1ccc2c(c1)OCO2)C(O)c1ccccc1 (stereo unspecified)	none
COC(=O)c1ccc(C23CC4(C2)[C@H](CN(Cc2ccc(-c5ccccc5)cc2)[C@@H]4c2ccccc2)C3c2ccccc2)cc1 (stereo partly specified)	Cruzain noTriton 7.9µM
O=c1c(CCc2ccccc2)nc2cncnc2n1Cc1ccccc1Cl	Cruzain noTriton 3.2µM
CC1=NCCc2c1[nH]c1cc(O)ccc21	Cruzain noTriton 13µM!, Cruzain Triton 28µM!
CC1CCC2(CC1)NC(=O)N(CC(=O)Nc1nc(-c3ccc(F)cc3)cs1)C2=O (stereo unspecified)	Cruzain noTriton 25µM
C=CC(=O)OCC(C)C	none
CN(C)Cc1ccccc1-c1cc(N(C)C)ncn1	none
CCOc1ccc(NC(=O)C2CC(=O)N(c3ccc(C(C)C)cc3)C2)cc1 (stereo unspecified)	none
COC(=O)c1c(NC(=O)CSc2nc3ccccc3c(=O)n2Cc2ccco2)sc(C)c1C	Cruzain noTriton 25µM
Clc1ccc(C(c2ccc(Cl)cc2)C(Cl)Cl)cc1	none
COc1ccc(-c2csc(NC(=O)COc3ccc(N(C)S(=O)(=O)c4ccc(C)cc4)cc3)n2)cc1	Cruzain noTriton 7.9µM
O=C(Nc1nnc(COc2ccc(Cl)cc2)s1)C1CCCO1 (stereo unspecified)	none
Cc1ccc2c(CC(=O)Nc3ccc(S(=O)(=O)N4CCCCC4)cc3)coc2c1C	Cruzain noTriton 25.1µM
Cc1ccc(SCc2nnc(NC(=O)c3ccccc3)s2)cc1	Cruzain noTriton 10µM
COc1ccc(-c2nnn(CC(=O)c3c[nH]c4ccccc34)n2)cc1OC	none
CN(Cc1cc(C(C)(C)C)cc(Br)c1O)Cc1cc(C(C)(C)C)cc(Br)c1O	none
COc1ccc(CNc2ccnc(-c3cccc(NS(C)(=O)=O)c3)n2)c(OC)c1	none
CCc1ccc(NC(=O)c2cc(-c3ccc(OC)cc3)on2)cc1	Cruzain noTriton 13µM
COc1ccc(NC(=O)CSc2nc3ccccc3cc2Cc2ccccc2)cc1	Cruzain noTriton inconclusive
COc1ccc(C(=O)N2CCC3(CC2)CN(c2ccc(-c4ccccc4)cc2)C3)cc1	none
CCc1ccc2nc3sc(C(=O)N4CCc5ccccc54)c(N)c3cc2c1	Cruzain noTriton 25.1µM
CCOc1ccc(CNC(=O)c2cccc(NC(=O)N3CCSc4ncccc43)c2)cc1	none
O=C(NCc1nc2ccccc2[nH]1)c1cc2ccccc2oc1=O	Cruzain noTriton 7.9µM, Cruzain Triton 14µM
CCCc1cc(C(=O)Nc2sc(C)c(C)c2C(=O)OCC)no1	Cruzain noTriton 20µM
O=C1c2ccccc2-c2onc3c(Oc4ccccc4)cc(O)c1c23	Cruzain noTriton 20µM
Cc1ccc(NC(=O)c2nn(C34CC5CC(CC(C5)C3)C4)cc2[N+](=O)[O-])cc1	Cruzain noTriton inconclusive

Assay outcomes (PubChem)
